Molecules are shown by their SMILES. Where “and” joins values, the source holds several entries; their conditions need not be identical. Identical values can stand only once. Records with an inconclusive call do not appear. Calls of active or inactive are those of the source. Unless noted, the call rests on the fitted dose curve; in most records, active means well fitted curve in the direction sought with a large enough effect; inconclusive means small, poorly fitted or top-dose-only effect, or another doubt; inactive means no such curve, though single readings can be large; an effect the other way counts as inactive or inconclusive.

Assay [1] can be described thus: qHTS Assay for Identifying Gametocytocidal Compounds (AID 743244).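 Further: on the % scale 0 is the no-effect control and ±100 the full control effect; actives lower the fluorescent signal which means gametocytes are killed.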 To be noted: P. falciparum 3D7 stage III-V gametocytes, alamarBlue, 72 h; max response: stronger effect = lower value. A digest of the protocol: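 Compounds are pinned into medium, gametocytes (stage III–V, 3D7, 20,000 cells/well) added, and plates held 72 h at 37 °C in 5% CO2. AlamarBlue follows for 24 h before fluorescence reading.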

The nature of assay [2]: qHTS profiling of the MIPE4 collection as inhibitors of Plasmodium falciparum (3D7) proliferation (AID 743344; call rule not given here;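 further: scaled between DMSO vehicle wells and 0.29 µM artemisinin as full inhibition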). The settings on record: P. falciparum 3D7 in erythrocytes, SYBR Green DNA fluorescence, 72 h; at 28.5 µM (top of the series) unless noted. An outline of the steps: (§1)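 Erythrocytes infected with P. falciparum (0.3% parasitemia, 2.5% hematocrit) incubated with compounds 72 h at 37 C, 5% CO2. Lysis with saponin/Triton buffer containing SYBR Green I, overnight at room temperature in the dark; DNA fluorescence (485/535 nm) normalised to 0.29 uM artemisinin and DMSO.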

Assay [3] is described as follows: qHTS profiling of the MIPE4 collection as inhibitors of Plasmodium falciparum (DD2) proliferation (AID 743345; call rule not given here). To be noted: P. falciparum Dd2 in erythrocytes, SYBR Green DNA, 72 h; at 28.5 µM (top of the series) unless noted. An outline of the steps: as §1
A short description of assay [4]: qHTS profiling of the MIPE4 collection as inhibitors of Plasmodium falciparum (DD2) proliferation (Rep 2) (AID 743346; call rule not given here). The settings on record: P. falciparum Dd2 in erythrocytes, SYBR Green DNA, 72 h; at 28.5 µM (top of the series) unless noted. An outline of the steps: as §1
A short description of assay [5]: qHTS profiling of the MIPE4 collection as inhibitors of Plasmodium falciparum (HB3) proliferation (AID 743347; call rule not given here;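 further: plate controls were DMSO vehicle wells for no effect and artemisinin wells for full effect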). The settings on record: P. falciparum HB3 in erythrocytes, SYBR Green DNA, 72 h; at 28.5 µM (top of the series) unless noted. An outline of the steps: as §1
A short description of assay [6]: High-throughput drug toxicity screening in the BPDCN cell line Gen2.2 (AID 1224824; call rule not given here;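 further: cells exposed to compounds for 48 h before reading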). To be noted: Gen2.2 BPDCN cells; at 45.8 µM (top of the series) unless noted. An outline of the steps:
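Seed 500 exponentially growing Gen2.2 cells/well; add compounds by pin tool; incubate 48 h, 37 °C, 5% CO2; add CellTiter-Glo, 15 min RT; read luminescence. % activity vs DMSO (100%) and bortezomib (0%).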

A short description of assay [7]: High-throughput drug toxicity screening in the BPDCN cell line Cal-1 (AID 1224825; call rule not given here). To be noted: Cal-1 BPDCN cell viability, qHTS; at 45.8 µM (top of the series) unless noted. An outline of the steps:
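Cal-1 cells, 500 per well in phenol-red-free RPMI with 10% FBS, exposed to compounds for 48 hours at 37C, 5% CO2. Viability read by CellTiter-Glo luminescence; percent activity normalized to DMSO (100%) and 9.2 uM bortezomib final (0%).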

The nature of assay [8]: qHTS assay for measurement of the activity of small molecule inhibitors on Zika virus induced Caspase-3 activity in human iPSC derived neural progenitor cells (hNPCs) (AID 1224857). Further: % of control where 0% means no effect; nearly all actives have a fitted effect of over 65% in size. A digest of the protocol: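 Pretreat hNPCs with compound 1 h; infect ZIKV 2 FFU/cell; 6 h 37 C, 5% CO2; Caspase-Glo 3/7, 30 min RT; luminescence; normalize to no-virus and virus-only wells.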

The nature of assay [9]: qHTS assay for measurement of the activity of small molecule inhibitors on Zika virus induced Caspase-3 activity in human astrocytoma cells (AID 1224859).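 Further: plate controls were ZIKV-infected untreated cells for no effect and uninfected cells for full effect.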 A digest of the protocol:
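Human SNB-19 astrocytoma cells in RPMI 1640 with 10% FBS receive compound one hour ahead of Zika virus at 2 FFU/cell. After 6 h infection, caspase-3/7 activity is detected by Caspase-Glo luminescence.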

Assay [10] in a line: qHTS Screen of the MIPE 4.0 Collection Against Ewings Sarcoma (RDES) (AID 1259252). Further: nearly all actives have a fitted effect of over 35% in size. Further: potency means the concentration at half of the fitted maximal effect. A digest of the protocol: (§2)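 Viability screen: 48 h incubation at 37C, 95% humidity, 5% CO2 with serially titrated compound, followed by CellTiter-Glo readout.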
Assay [11] can be described thus: qHTS Screen of the MIPE 4.0 Collection Against Ewings Sarcoma (TC71) (AID 1259253). Further: nearly all actives have a fitted effect of over 40% in size. Further: potency means the concentration at half of the fitted maximal effect. A digest of the protocol:
as §2

Assay [12] can be described thus: qHTS Screen of the MIPE 4.0 Collection Against Ewings Sarcoma (EW8) (AID 1259255). Further: nearly all actives have a fitted effect of over 35% in size. Further: potency means the concentration at half of the fitted maximal effect.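 On viability: 100% = DMSO-treated cells and 0% = medium-only wells without cells.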 A digest of the protocol:
as §2

In assay [13] the target is T1, Hexokinase-4 (Homo sapiens) + Glucokinase regulatory protein (Homo sapiens) (UniProt P35557+Q14397). Kind of assay: qHTS assay for inhibitors of recombinant human GCK-GKRP interaction: Diaphorase-coupled assay (AID 743205). A digest of the protocol: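 25 mM Hepes pH 7.6, 5 mM glucose, 0.4 mM ATP, 4 U/ml G6PDH; 10 nM each GST-GCK/FLAG-GKRP. Kinetic fluorescence read, 1/min × 30 min. Normalized: DMSO ± enzyme = max/min.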

Assay [14] addresses T1, Hexokinase-4 (Homo sapiens) + Glucokinase regulatory protein (Homo sapiens). Kind of assay: qHTS assay for inhibitors of recombinant human GCK-GKRP interaction: ADP-Glo assay (AID 743206).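 Further: plate controls were DMSO plus enzyme for no effect and no enzyme for full effect.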 An outline of the steps:
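GST-GCK and FLAG-GKRP (15 nM each in the dispensed mix, with 2 uM S6P) react with 0.4 mM ATP and 5 mM glucose (final) in Hepes pH 7.6 for 60 min at room temperature. ADP is measured by ADP-Glo luminescence.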

The target is the same in assay [15]. The assay can be described thus: qHTS assay for inhibitors of recombinant human GCK-GKRP interaction: HTRF assay (AID 743207).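 Further: 0% = DMSO with GCK present and -100% = DMSO wells lacking GCK.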 A digest of the protocol: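 5 nM GST-GCK + 5 nM FLAG-GKRP + 2 uM S6P, pH 7.1 buffer (25 mM Hepes, 2 mM MgCl2, 25 mM KCl, 1 mM DTT, Tween/BSA); pin-transferred cpd; anti-FLAG XL665/anti-GST K; 60 min RT; HTRF.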
Assay [16] in a line: qHTS assay for small molecule agonists of the antioxidant response element (ARE) signaling pathway measured by Nrf2-dependant transcriptional activity - cell viability counter screen (AID 720653; active means well fitted curve in the direction sought with a large enough effect in the repeat runs; an effect the other way counts as inactive or inconclusive; further: on the % scale 0 is the no-effect control and ±100 the full control effect). The settings on record: ARE-bla HepG2 viability, CellTiter-Glo ATP luminescence, 16 h; max response: stronger effect = lower value. An outline of the steps:
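ARE-bla HepG2 cells treated with compounds for 16 h at 37C; this counter screen measures viability as intracellular ATP by CellTiter-Glo luminescence after 30 min at room temperature.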

Assay [17] can be described thus: qHTS assay for cell viability of HEK293 cells (AID 743288). Further: on the % scale 0 is the no-effect control and ±100 the full control effect; nearly all actives have a fitted effect of over 50% in size. To be noted: ATP luminescence (CellTiter-Glo), 18 h; max response: stronger effect = lower value. An outline of the steps:
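HEK293 parental, 2,000 cells/well; ≥5 h pre-incubation 37 C; pintool compound addition; 18 h, 37 C; CellTiter-Glo 30 min RT; luminescence read.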

The nature of assay [18]: qHTS assay for cell viability of the p53RE-bla HCT-116 cell line (AID 743292). Further: on the % scale 0 is the no-effect control and ±100 the full control effect; nearly all actives have a fitted effect of over 55% in size. An outline of the steps: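 HCT-116 p53RE-bla cells seeded 4,000/well; 5 h at 37 C; compound (DMSO) added; 16 h at 37 C; CellTiter-Glo added, 30 min RT; luminescence read.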
Assay [19] is described as follows: qHTS profiling for inhibitors of Plasmodium falciparum (3D7) proliferation (AID 743322; call rule not given here;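 further: infected erythrocytes exposed to compound for 72 h before lysis; 100% = DMSO vehicle wells and 0% = 0.29 µM artemisinin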). The settings on record: P. falciparum 3D7 proliferation; at 28.7 µM (top of the series) unless noted. A digest of the protocol: as §1
Assay [20] can be described thus: qHTS profiling for inhibitors of Plasmodium falciparum (DD2) proliferation (AID 743323; call rule not given here). To be noted: lower = more inhibition; at 28.7 µM (top of the series) unless noted. A digest of the protocol:
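1536-well qHTS; infected RBCs 0.3% parasitemia/2.5% Hct final; cpd 72 h 37 C 5% CO2; lysis buffer + SYBR Green I, o/n RT dark; FI 485/535; norm. to 0.29 uM artemisinin and DMSO, plate-stack corrected.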

T1 sequence (P35557 whole entry, looked up): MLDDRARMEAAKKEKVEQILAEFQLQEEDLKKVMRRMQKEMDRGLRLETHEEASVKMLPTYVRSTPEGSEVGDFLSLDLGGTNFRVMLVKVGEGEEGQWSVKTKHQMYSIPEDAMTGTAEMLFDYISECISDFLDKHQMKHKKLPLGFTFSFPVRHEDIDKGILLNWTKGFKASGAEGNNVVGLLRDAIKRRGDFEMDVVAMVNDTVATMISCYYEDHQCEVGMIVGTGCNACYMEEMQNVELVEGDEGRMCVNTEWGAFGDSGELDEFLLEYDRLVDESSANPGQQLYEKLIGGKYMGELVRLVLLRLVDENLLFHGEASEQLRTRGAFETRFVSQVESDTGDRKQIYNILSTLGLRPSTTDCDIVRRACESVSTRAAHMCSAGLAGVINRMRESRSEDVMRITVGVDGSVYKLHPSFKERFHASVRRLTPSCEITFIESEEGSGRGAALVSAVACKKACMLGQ
T1 sequence (Q14397 whole entry, looked up): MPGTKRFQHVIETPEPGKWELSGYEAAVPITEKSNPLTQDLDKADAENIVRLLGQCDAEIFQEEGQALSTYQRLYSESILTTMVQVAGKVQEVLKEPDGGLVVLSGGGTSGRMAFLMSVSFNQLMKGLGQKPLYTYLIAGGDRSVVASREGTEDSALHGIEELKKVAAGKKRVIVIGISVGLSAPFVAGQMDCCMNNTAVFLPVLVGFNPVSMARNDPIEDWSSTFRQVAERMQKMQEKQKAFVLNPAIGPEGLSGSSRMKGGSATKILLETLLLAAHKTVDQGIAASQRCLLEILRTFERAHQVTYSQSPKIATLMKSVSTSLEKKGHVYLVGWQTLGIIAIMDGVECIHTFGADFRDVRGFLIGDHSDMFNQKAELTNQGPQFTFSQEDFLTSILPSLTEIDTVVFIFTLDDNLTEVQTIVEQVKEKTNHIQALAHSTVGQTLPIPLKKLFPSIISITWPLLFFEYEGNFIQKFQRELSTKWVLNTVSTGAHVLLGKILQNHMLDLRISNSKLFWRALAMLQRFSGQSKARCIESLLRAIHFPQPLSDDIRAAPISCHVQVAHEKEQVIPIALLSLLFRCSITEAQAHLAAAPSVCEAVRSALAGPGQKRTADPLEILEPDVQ

In the case of `CC(C)(S)[C@@H](N)C(=O)O`, in [1], the max response is 21.3% (inactive). In assay [2], the parasite growth, % of DMSO control was 106%. Further, the parasite growth remaining, % of DMSO control (lower = more inhibition) in [3] was 127%. The parasite growth, % of control (lower = inhibition) in assay [4] was 76.1%. The growth, % of control in assay [5] came out at 95.7%. Moreover, the cell viability, % of control (lower = more cytotoxic) in assay [6] was determined as 117%. The viability (% of control) in assay [7] is 106%. The Potency result in [8], in assay [9], in [10], in [11] and in assay [12] was “inactive” each time.
With `O=Nc1c(-c2c(O)[nH]c3cc(Br)ccc23)[nH]c2ccccc12`, the outcome in assay [13], in [14] and in [15] was inactive. In addition, the parasite growth, % of DMSO control in [2] was 2.9%. The parasite growth remaining, % of DMSO control (lower = more inhibition) in assay [3] was determined as 6.11%. The parasite growth, % of control (lower = inhibition) in assay [4] was 3.69%. Also, the growth, % of control in assay [5] amounted to 1.37%. Further, the cell viability, % of control (lower = more cytotoxic) in assay [6] worked out at 1.04%. Moreover, the viability (% of control) in assay [7] was 1.62%. Further, the Potency result in [8] and in assay [9] was “inactive” in each case. Also, the values for the Potency in assay [10], in assay [11] and in assay [12] were 3.32 µM (active), 7.43 µM (active) and 4.18 µM (active), respectively.
For the compound `COc1c(O)cc2c(c1O)[C@@H]1O[C@H](CO)[C@@H](O)[C@H](O)[C@H]1OC2=O`, the max response in assay [1] is 0.91% (inactive). Also, in assay [2], the parasite growth, % of DMSO control was determined as 92.9%. The parasite growth remaining, % of DMSO control (lower = more inhibition) in assay [3] was found to be 100%. The parasite growth, % of control (lower = inhibition) in assay [4] was 81.9%. The growth, % of control in assay [5] worked out at 116%. Also, in assay [6], the cell viability, % of control (lower = more cytotoxic) came to 123%. For the same compound, the viability (% of control) in [7] was 97.8%. In addition, the Potency result in assay [8], in assay [9], in assay [10], in [11] and in assay [12] was “inactive” each time.
As for `COc1ccccc1N1CCN(CCN(C(=O)C2CCCCC2)c2ccccn2)CC1`, the outcome in assay [13], in assay [14] and in assay [15] was inactive. The parasite growth, % of DMSO control in [2] was found to be 57.8%. For the same compound, in assay [3], the parasite growth remaining, % of DMSO control (lower = more inhibition) turned out to be 78.2%. Further, the parasite growth, % of control (lower = inhibition) in assay [4] worked out at 40.7%. The growth, % of control in [5] came to 83.7%. For the same compound, the cell viability, % of control (lower = more cytotoxic) in [6] turned out to be 39.9%. Moreover, the viability (% of control) in assay [7] was found to be 80.8%. For the same compound, the Potency result in assay [8], in assay [9], in assay [10], in assay [11] and in assay [12] was “inactive” in each case.
In the case of `Nc1nc(Cl)nc2c1ncn2[C@H]1C[C@H](O)[C@@H](CO)O1`, the max response in [16] was -12.8% (inactive); in assay [17], -15% (inactive). Moreover, the Potency result in [18], in assay [8] and in assay [9] was “inactive” throughout. The compound also displayed a remaining parasite growth % (stronger effect = lower value) in [19] of 83.8% [at 57.5 µM]. Moreover, in assay [20], the activity, percent of control is 93.6% [at 57.5 µM]. The compound also gave a parasite growth, % of DMSO control in assay [2] of 102%. Further, in assay [3], the parasite growth remaining, % of DMSO control (lower = more inhibition) was found to be 90.9%. Also, in [4], the parasite growth, % of control (lower = inhibition) was 114%. This compound also displayed a growth, % of control in [5] of 103%. For the same compound, in assay [6], the cell viability, % of control (lower = more cytotoxic) came out at 93.3%. For the same compound, in assay [7], the viability (% of control) was found to be 12%. In addition, the Potency was 0.235 µM (active) in assay [10], 0.372 µM (active) in assay [11] and 0.372 µM (active) in assay [12].
In [2], `CN(C)C(=O)[C@H](O)[C@H](Cc1ccccc1)NC(=O)c1cc2cc(Cl)ccc2[nH]1` came in with a parasite growth, % of DMSO control of 6.18%. Further, the parasite growth remaining, % of DMSO control (lower = more inhibition) in [3] is 54.1%. Also, the parasite growth, % of control (lower = inhibition) in [4] was 13.9%. In addition, the growth, % of control in [5] came to 2.28%. For the same compound, in assay [6], the cell viability, % of control (lower = more cytotoxic) is 238%. Further, the viability (% of control) in assay [7] was 43.4%. In addition, the Potency result in assay [8] and in [9] was “inactive” each time. For the same compound, the Potency in assay [10] was 18.7 µM (active); in assay [11], 16.6 µM (active); in assay [12], 23.5 µM (active).
In the case of `COc1ccc2cc([C@H](C)C(=O)O)ccc2c1`, the outcome in assay [13], in assay [14] and in assay [15] was inactive. The max response in assay [1] was 18.3% (inactive) and 6.4% (inactive). In [2], this compound registered a parasite growth, % of DMSO control of 106%. The parasite growth remaining, % of DMSO control (lower = more inhibition) in assay [3] is 100%. Besides, in assay [4], the parasite growth, % of control (lower = inhibition) was 91%. Besides, the growth, % of control in assay [5] turned out to be 102%. Besides, in [6], the cell viability, % of control (lower = more cytotoxic) turned out to be 127%. Also, the viability (% of control) in [7] worked out at 135%. Moreover, the Potency entry in [8], in [9], in assay [10], in assay [11] and in [12] was “inactive” each time.

The values above are taken from PubChem BioAssay (NCATS).
